Consider 1 compound from PubChem BioAssay (EPA / NIEHS).

Structures are written as SMILES. Values joined by “and” are separate entries in the source; they are usually repeats but may differ in a detail not shown here. Identical values can stand only once. Inconclusive results are not listed. More than one record can exist for a structure, and the calls need not agree. Active and inactive are the calls of the source. Rule for the calls, unless noted: active = hit-call score of the fitted dose curve at least 0.9, where 1 is the maximum; inactive = score below 0.9.

Read-out in experiment [1]: E-selectin (Homo sapiens) (UniProt P16581)
Description: BSK_LPS_Eselectin: BioMAP Diversity Plus: LPS Assay for Eselectin Biomarker Activity (AID 2283077). Particulars: primary human HUVEC with PBMC; actives raise or lower the signal. An outline of the steps: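 Primary human vascular co-culture (endothelium plus PBMC) was dosed with chemical, then E-selectin quantified by ELISA at 24 h. Endpoint values derive from bidirectional curve fitting relative to DMSO.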

Experiment [2] is described as follows: BSK_LPS_SRB: Viability Assessment in the BioMAP Diversity Plus: LPS Assay (AID 2283079).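 Note: total protein by sulforhodamine B absorbance as a cytotoxicity measure; measured one day after compound addition; fitted in both directions against DMSO so loss or gain of signal counts.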 Particulars: primary human HUVEC with PBMC. An outline of the steps: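 Readout is SRB absorbance at 560 nm (0.1% stain, TCA-fixed parallel cultures) as a total-protein cytotoxicity measure. Cells: primary human umbilical vein endothelium plus peripheral blood mononuclear cells, 24 h after chemical exposure; DMSO served as baseline.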

Read-out in experiment [3]: Interleukin-1 alpha (IL1a), IL1A (gene 3552)
The experiment is described as follows: BSK_LPS_IL1a: BioMAP Diversity Plus: LPS Assay for Interleukin-1 alpha (IL1a) Biomarker Activity (AID 2283080). The following applies: primary human HUVEC with PBMC; actives raise or lower the signal. An outline of the steps: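 ELISA read-out of IL-1 alpha from a human primary vascular co-culture (endothelium plus PBMC) under LPS, sampled 24 hours post-dosing. Activity was fitted in both directions relative to DMSO controls.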

Read-out in experiment [4]: Monocyte Chemoattractant Protein-1 (MCP1), CCL2 (gene 6347)
The experiment is described as follows: BSK_LPS_MCP1: BioMAP Diversity Plus: LPS Assay for Monocyte Chemoattractant Protein-1 (MCP1) Biomarker Activity (AID 2283081). Particulars: primary human HUVEC with PBMC; actives raise or lower the signal. An outline of the steps: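 Human endothelial–PBMC co-cultures were dosed with chemical, then LPS-driven MCP-1 levels were quantified by ELISA at 24 h. Activity in either direction was fitted versus DMSO negative control.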

A short description of experiment [5]: BSK_LPS_PGE2: BioMAP Diversity Plus: LPS Assay for Prostaglandin E2 (PGE2) Biomarker Activity (AID 2283082). The following applies: primary human HUVEC with PBMC; actives raise or lower the signal. An outline of the steps:
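PGE2 release measured by ELISA in an LPS-activated co-culture of human umbilical vein endothelial cells and peripheral blood mononuclear cells, read at 24 h post-dosing. DMSO served as baseline for bidirectional curve fitting.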

Read-out in experiment [6]: Macrophage colony-stimulating factor (MCSF), CSF1 (gene 1435)
The experiment is described as follows: BSK_LPS_MCSF: BioMAP Diversity Plus: LPS Assay for Macrophage colony-stimulating factor (MCSF) Biomarker Activity (AID 2283083). Particulars: primary human HUVEC with PBMC; actives raise or lower the signal. An outline of the steps:
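ELISA readout of M-CSF after 24 h compound exposure in a human endothelial/PBMC co-culture. Activity, in either direction, is fitted relative to DMSO vehicle.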

Read-out in experiment [7]: Tissue Factor, F3 (gene 2152)
The experiment is described as follows: BSK_LPS_TissueFactor: BioMAP Diversity Plus: LPS Assay for Tissue Factor Biomarker Activity (AID 2283084). The following applies: primary human HUVEC with PBMC; actives raise or lower the signal. An outline of the steps: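 ELISA signal for cell-surface Tissue Factor (CD142) was read 24 h after compound dosing of an LPS-stimulated human endothelial–PBMC primary co-culture. Gain or loss of signal was scored relative to DMSO.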

Read-out in experiment [8]: Tumor necrosis factor (Homo sapiens) (UniProt P01375)
Description: BSK_LPS_TNFa: BioMAP Diversity Plus: LPS Assay for Tumour Necrosis Factor alpha (TNFa) Biomarker Activity (AID 2283085). Particulars: primary human HUVEC with PBMC; actives raise or lower the signal. A digest of the protocol:
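TNFa was quantified by ELISA in LPS-activated co-cultures of human endothelial cells and PBMC, 24 h post-dosing. Both increases and decreases versus DMSO were fitted.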

Read-out in experiment [9]: Vascular cell adhesion molecule 1 (VCAM1), VCAM1 (gene 7412)
The experiment is described as follows: BSK_LPS_VCAM1: BioMAP Diversity Plus: LPS Assay for Vascular cell adhesion molecule 1 (VCAM1) Biomarker Activity (AID 2283086). Particulars: primary human HUVEC with PBMC; actives raise or lower the signal. An outline of the steps:
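VCAM-1 quantified by ELISA in an LPS-activated co-culture of human endothelial cells and peripheral blood mononuclear cells, read 24 h post-treatment. Fitted in both directions versus DMSO; parallel SRB staining flags overt cytotoxicity.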

Read-out in experiment [10]: CD38, CD38 (gene 952)
Description: BSK_SAg_CD38: BioMAP Diversity Plus: SAg Assay for CD38 Biomarker Activity (AID 2283087). The following applies: primary human HUVEC with PBMC; actives raise or lower the signal. An outline of the steps:
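CD38 quantified by ELISA (fluorescence) in a superantigen-activated endothelial cell–PBMC co-culture at 24 h post-dose. Activity fitted in both directions relative to DMSO; parallel SRB and Alamar Blue cytotoxicity read-outs.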

Read-out in experiment [11]: CD40, CD40 (gene 958)
Description: BSK_SAg_CD40: BioMAP Diversity Plus: SAg Assay for CD40 Biomarker Activity (AID 2283088). Particulars: primary human HUVEC with PBMC; actives raise or lower the signal. A digest of the protocol:
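Compounds were dosed onto a human primary endothelial–PBMC co-culture, and after 24 h CD40 was quantified by ELISA using a fluorescence signal. Activity in either direction was fitted relative to DMSO.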

Read-out in experiment [12]: CD69, CD69 (gene 969)
The experiment is described as follows: BSK_SAg_CD69: BioMAP Diversity Plus: SAg Assay for CD69 Biomarker Activity (AID 2283089).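 Note: cell surface CD69 protein quantified by ELISA with fluorescence detection.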 The following applies: primary human HUVEC with PBMC; actives raise or lower the signal. A digest of the protocol: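 Endothelial/PBMC co-culture; chemical added; 24 h incubation; CD69 ELISA with fluorescence detection; bidirectional fit vs DMSO.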

Read-out in experiment [13]: E-selectin (Homo sapiens) (UniProt P16581)
Description: BSK_SAg_Eselectin: BioMAP Diversity Plus: SAg Assay for Eselectin Biomarker Activity (AID 2283091). Particulars: primary human HUVEC with PBMC; actives raise or lower the signal. A digest of the protocol: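 Co-culture: HUVEC + PBMC. Dose compound; 24 h. ELISA for E-selectin. Bidirectional fit vs DMSO.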

Read-out in experiment [14]: Monokine induced gamma interferon (MIG), CXCL9 (gene 4283)
The experiment is described as follows: BSK_SAg_MIG: BioMAP Diversity Plus: SAg Assay for Monokine induced gamma interferon (MIG) Biomarker Activity (AID 2283092). The following applies: primary human HUVEC with PBMC; actives raise or lower the signal. A digest of the protocol:
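Measures CXCL9 protein by ELISA in a human vascular primary-cell co-culture (umbilical vein endothelium with PBMC) 24 h after chemical addition. Activity is scored up or down from the DMSO control.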

Experiment [15] is described as follows: BSK_SAg_PBMCCytotoxicity: PBMC Cytotoxicity Assessment in the BioMAP Diversity Plus: SAg Assay (AID 2283093).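 Note: PBMC superantigen activated with SEB plus TSST-1 one hour after compound addition; PBMC viability measured as Alamar Blue reduction fluorescence at 546/580 nm; fitted both ways against DMSO so a hit may be loss or gain of signal.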 Particulars: primary human HUVEC with PBMC. A digest of the protocol:
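Alamar Blue reduction (6 h, 546/580 nm) reports PBMC cytotoxicity after 90 h superantigen activation (SEB, TSST-1; 20 ng/mL final each) with 1 h compound pre-treatment. Gain or loss of signal fitted versus DMSO.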

Read-out in experiment [16]: Interleukin-8 (IL8), CXCL8 (gene 3576)
The experiment is described as follows: BSK_SAg_IL8: BioMAP Diversity Plus: SAg Assay for Interleukin-8 (IL8) Biomarker Activity (AID 2283094). The following applies: primary human HUVEC with PBMC; actives raise or lower the signal. A digest of the protocol:
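ELISA readout of IL-8 from a superantigen-activated endothelial/PBMC primary human co-culture, taken 24 h post-dosing and fitted in both directions against DMSO; parallel SRB total-protein staining flags overt cytotoxicity.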

The nature of experiment [17]: BSK_SAg_Proliferation: Cell Proliferation Assessment in the BioMAP Diversity Plus: SAg Assay (AID 2283095).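 Note: relative cell number as total protein by SRB absorbance in sub-confluent culture.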 The following applies: primary human HUVEC with PBMC. A digest of the protocol:
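Relative cell number in the endothelial cell/PBMC co-culture was quantified at 96 h by SRB staining (0.1% SRB, 10% TCA fixation, read at 560 nm). Curves were fitted in both directions relative to DMSO baseline.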

Experiment [18] is described as follows: BSK_SAg_SRB: Viability Assessment in the BioMAP Diversity Plus: SAg Assay (AID 2283096).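 Note: cells read one day after compound addition; hits may be either gain or loss of signal compared with DMSO.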 The following applies: primary human HUVEC with PBMC. A digest of the protocol: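 This overt-cytotoxicity endpoint quantifies protein in human endothelial/PBMC co-cultures at 24 h using SRB absorbance (560 nm) after trichloroacetic acid fixation. Values reflect signal change from the DMSO negative control, fitted bidirectionally.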

Experiment [19] can be described thus: TOX21_p53_BLA_p2_viability: Viability Assessment in the Tox21 HCT-116 p53 Agonism Beta-lactamase Assay, Phase 2 (AID 2283591; active = hit-call score of the fitted dose curve at least 0.9, where 1 is the maximum;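 note: compound exposure lasted 16 h at 37 °C; actives lower the ATP signal meaning cytotoxicity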). An outline of the steps:
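HCT-116 p53-bla cells (4000/well) rested 5 h at 37C, then received compounds in DMSO (217-fold dilution) for 16 h at 37C, 5% CO2. After the CCF4 read, CellTiter-Glo was added; ATP luminescence was read after 30 min at room temperature.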

The nature of experiment [20]: TOX21_p53_BLA_p3_viability: Viability Assessment in the Tox21 HCT-116 p53 Agonism Beta-lactamase Assay, Phase 3 (AID 2283593; active = hit-call score of the fitted dose curve at least 0.9, where 1 is the maximum;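 note: cells exposed to compound for 16 h before reading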). An outline of the steps:
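HCT-116 cells (4000/well) rested 5 h at 37C, then got DMSO compounds by pin tool (217-fold dilution) for 16 h at 37C, 5% CO2. After the bla read, CellTiter-Glo was added and luminescence read at 30 min, room temperature.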

Experiment [21] can be described thus: TOX21_p53_BLA_p4_viability: Viability Assessment in the Tox21 HCT-116 p53 Agonism Beta-lactamase Assay, Phase 4 (AID 2283597; active = hit-call score of the fitted dose curve at least 0.9, where 1 is the maximum;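 note: hits lower the luminescence signal meaning cytotoxicity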). An outline of the steps:
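Readout: ATP luminescence (CellTiter-Glo), measured 30 min after reagent addition at RT. The reagent followed a 2 h CCF4-AM incubation, and the cells had been exposed to compound for 16 h at 37C.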

Chain of E-selectin (Homo sapiens) (P16581 whole entry, looked up): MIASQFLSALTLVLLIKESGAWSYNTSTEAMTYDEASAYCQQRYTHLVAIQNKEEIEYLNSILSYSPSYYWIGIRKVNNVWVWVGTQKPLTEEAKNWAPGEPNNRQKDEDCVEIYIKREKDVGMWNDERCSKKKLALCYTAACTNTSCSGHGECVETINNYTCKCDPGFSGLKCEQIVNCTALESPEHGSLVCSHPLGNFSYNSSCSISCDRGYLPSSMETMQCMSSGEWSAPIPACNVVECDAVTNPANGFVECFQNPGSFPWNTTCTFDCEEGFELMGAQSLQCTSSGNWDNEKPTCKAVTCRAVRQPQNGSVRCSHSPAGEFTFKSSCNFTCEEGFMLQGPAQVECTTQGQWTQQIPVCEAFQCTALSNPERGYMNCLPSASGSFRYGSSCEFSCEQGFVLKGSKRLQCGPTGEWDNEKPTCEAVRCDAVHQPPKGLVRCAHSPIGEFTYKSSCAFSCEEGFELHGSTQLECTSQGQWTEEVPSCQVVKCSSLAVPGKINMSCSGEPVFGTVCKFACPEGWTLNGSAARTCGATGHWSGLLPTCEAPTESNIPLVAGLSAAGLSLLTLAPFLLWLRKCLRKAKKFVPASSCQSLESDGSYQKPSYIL
Chain of Tumor necrosis factor (Homo sapiens) (P01375 whole entry, looked up): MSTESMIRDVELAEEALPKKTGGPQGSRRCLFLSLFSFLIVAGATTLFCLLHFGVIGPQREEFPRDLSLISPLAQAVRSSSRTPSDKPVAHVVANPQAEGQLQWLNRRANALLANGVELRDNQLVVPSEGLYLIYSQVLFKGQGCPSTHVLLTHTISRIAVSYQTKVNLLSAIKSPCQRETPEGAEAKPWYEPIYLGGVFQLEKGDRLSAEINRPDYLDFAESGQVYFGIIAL

In the case of `[Cd+2].[Cl-].[Cl-]`, the AC50 (as a rule, the midpoint of the concentration-response curve, whichever way the signal moves) in experiment [1] is 32.8 µM (active) and 35.4 µM (active); in [6], 19.5 µM (active) and 31.2 µM (active); in experiment [8] it was 33 µM (active); in [9] it was 30 µM (active) and 35.9 µM (active); in experiment [10], 35.3 µM (active) and 15.6 µM (active); in experiment [11], 30.2 µM (active) and 34.7 µM (active). Moreover, the AC50 in experiment [12] was 32.4 µM (active) and 30.4 µM (active); in [13], 32.2 µM (active) and 30.2 µM (active); in experiment [15], 20 µM (active) and 30.4 µM (active); in experiment [16], 34.9 µM (active) and 31.4 µM (active); in [17], 14 µM (active) and 13.4 µM (active); in experiment [19] it was 67.9 µM (active) and 68.1 µM (active). The AC50 in [20] is 69.2 µM (active); in experiment [21] it was 68.6 µM (active). Also, the outcome in experiment [2], in experiment [3], in [4], in experiment [5], in experiment [7] and in [8] was inactive. For the same compound, the result in [14], in [18] and in experiment [20] was inactive.
